Results taken from publication PMC7819943, “Rice protein-binding microarrays: a tool to detect cis-acting elements near promoter regions in rice”.
The full ranking holds about 39,000 sequences; the median of “fluorescence intensity (a.u.)” is about 4,300, and the highest 2% start at about 39,000. The entries come from a sample that favours the highest values as a whole.

These sequences were tested against T1, OsSMF1 (Oryza sativa, UniProt Q6ZLB0 1-436) (assay: protein-binding microarray (RPBM); PBS, 2% BSA, 51.3 ng/ul salmon testes DNA, 50 uM zinc acetate, 200 nM TF, 25 C, 1 h; high values mean tight binding). Settings: protein: recombinant; tags: N-terminal polyhistidine and DsRed monomer fusion (pET32a); chain copies: 2; label: CyDye5-dUTP incorporated in the synthesized complementary strand; 3' TTTTT single-stranded linker to array surface; dsDNA, one strand shown.
T1 sequence: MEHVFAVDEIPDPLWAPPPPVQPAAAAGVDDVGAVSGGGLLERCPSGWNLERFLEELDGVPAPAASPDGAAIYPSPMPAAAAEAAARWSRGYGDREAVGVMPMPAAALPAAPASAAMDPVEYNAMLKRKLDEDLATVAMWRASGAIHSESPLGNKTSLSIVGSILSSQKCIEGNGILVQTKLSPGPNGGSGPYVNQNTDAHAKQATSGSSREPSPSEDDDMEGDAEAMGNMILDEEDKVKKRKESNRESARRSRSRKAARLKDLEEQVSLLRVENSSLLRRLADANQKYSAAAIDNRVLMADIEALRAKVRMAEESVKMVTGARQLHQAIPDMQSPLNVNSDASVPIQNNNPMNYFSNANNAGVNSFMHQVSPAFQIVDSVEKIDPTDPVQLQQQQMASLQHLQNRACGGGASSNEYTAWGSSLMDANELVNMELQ
Summary of the method: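 The binding signal is fluorescence intensity per feature, in arbitrary units, read on an Axon 4000B scanner. Polyhistidine- and DsRed-tagged transcription factors (N-terminal fusions) from E. coli BL21-CodonPlus were purified on Ni–NTA and applied at 200 nM for 1 h at 25 °C to a double-stranded, BSA-blocked custom Agilent array in buffer with 50 µM zinc acetate.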

| Sequence | binding signal |
| --- | --- |
| AAGCTAGTCACACATCACCATCACACACACCAAGCCACACCGGAGTCACCTAGTGCAG | 4460 fluorescence intensity (a.u.) |
| CTTATTATGGTTATATGTGCAGGTATGGAGTAATAACTGACGGAGTCACCTAGTGCAG | 46400 fluorescence intensity (a.u.) |
| TCCGCCGTCGCCGCTCCGTCCATCGCCCGCCGTCACCGCCCGGAGTCACCTAGTGCAG | 4040 fluorescence intensity (a.u.) |
| AATCGTGCTCGATTGACCTCACTAATTCATCCCTGTAACCCGGAGTCACCTAGTGCAG | 25700 fluorescence intensity (a.u.) |
| ACAATGTTCCGGGTCTTATATTGCCAAATCAGTGACGTACCGGAGTCACCTAGTGCAG | 59800 fluorescence intensity (a.u.) |
| CAATGCTAGCCGCGCAATCTGCGCGGGCCACCATGCTATTCGGAGTCACCTAGTGCAG | 3430 fluorescence intensity (a.u.) |
| AGAGGGCGTGTACTCGTGACATCGTGTGTGTGCGTGTGCGCGGAGTCACCTAGTGCAG | 6670 fluorescence intensity (a.u.) |
| CACGTAAGCGTCACGTCAATGCCACGTGGGACGGTGACCTCGGAGTCACCTAGTGCAG | 27900 fluorescence intensity (a.u.) |
| CCGCTCCGCCTACTCTGGCCACGCGCTGACGCCGCGTCCCCGGAGTCACCTAGTGCAG | 7060 fluorescence intensity (a.u.) |
| GACCCCGGTTTTGTCCCACGTGGCGGCTGACTCAGCGTGGCGGAGTCACCTAGTGCAG | 22500 fluorescence intensity (a.u.) |
| CCCTAGCCCTCGCCCTGGTCCGTCCGGCGTGGCGCGCGCTCGGAGTCACCTAGTGCAG | 5150 fluorescence intensity (a.u.) |
| CTCTCTTCCTCTCTCTCTCCTCCGCGTAGGATTTAGCCTGCGGAGTCACCTAGTGCAG | 3880 fluorescence intensity (a.u.) |
| TATGTACCTTTTCCACAGAACCCTCTACTGTGCCAGGTCACGGAGTCACCTAGTGCAG | 15600 fluorescence intensity (a.u.) |
| ATGCCATTGATTCAATAGTGAATCATCGTTCTTTCTGGATCGGAGTCACCTAGTGCAG | 3550 fluorescence intensity (a.u.) |
| AAAGTTTCATGCCTGAGATGTTATGTTACGTGTCTATCCACGGAGTCACCTAGTGCAG | 7680 fluorescence intensity (a.u.) |
| AGAGAAAGGAAGGGAAGAGAGAGGGTGATGACGTGGCGACCGGAGTCACCTAGTGCAG | 35600 fluorescence intensity (a.u.) |
| GTGCAGATCCACTGTCTGCTCATTGGGCTTATTCATGGCTCGGAGTCACCTAGTGCAG | 40700 fluorescence intensity (a.u.) |
| GCCACCCTCAGCCACTGGCCATCCGTGGGCCCCACCATCCCGGAGTCACCTAGTGCAG | 22500 fluorescence intensity (a.u.) |
| CGCATCGCATCTATGACTGGAGAGTGTATCTTTGCTTGCACGGAGTCACCTAGTGCAG | 3180 fluorescence intensity (a.u.) |
| TGCTGTCGATGTGCTTATCTTTCGATTTATTCCTCTCATCCGGAGTCACCTAGTGCAG | 3200 fluorescence intensity (a.u.) |
| ACCACACCTTGTCAAAACTTCAGTAACAGCAGAAGTTACACGGAGTCACCTAGTGCAG | 3140 fluorescence intensity (a.u.) |

| Sequence | binding signal |
| --- | --- |
| AGATTAGTTTTCCCATATATTTCTTGTCAGTCGTCGTCATCGGAGTCACCTAGTGCAG | 3760 fluorescence intensity (a.u.) |
| CTTCATACTGCAGTATCTGAAAAGATGTCATTGTAAAGTTCGGAGTCACCTAGTGCAG | 3140 fluorescence intensity (a.u.) |
| AGACCACATAGAATGGAAGCGTCATCAGTTTCCACGCAATCGGAGTCACCTAGTGCAG | 6480 fluorescence intensity (a.u.) |
| ATATCCATATCAAATTAAGCCAGGTTTGTAATTAATAACTCGGAGTCACCTAGTGCAG | 9630 fluorescence intensity (a.u.) |
| ACAGATACAATGAGCGAGCGTTTGGTGTAATATGTGACAGCGGAGTCACCTAGTGCAG | 43600 fluorescence intensity (a.u.) |
| TTTCGCAATTATATTGATGCAGAAATCAGCAGCTCACAATCGGAGTCACCTAGTGCAG | 20700 fluorescence intensity (a.u.) |
| CGTACGGCACCGAGTTATCGCCGCCAGGTCAGTTGGTTTACGGAGTCACCTAGTGCAG | 3690 fluorescence intensity (a.u.) |
| ACCGCCATGTAGGTGCCACGTCATCGCCACGTGGAACGAACGGAGTCACCTAGTGCAG | 32700 fluorescence intensity (a.u.) |
| ATGTTTAATCAACCTCTAAATCAATAAGATTAGTCATGTACGGAGTCACCTAGTGCAG | 3950 fluorescence intensity (a.u.) |
| TGAACACGAACGCGACGCTTCTTCTGTCACGTACGCCCGTCGGAGTCACCTAGTGCAG | 3200 fluorescence intensity (a.u.) |
| CGCATACCGGCCAGAAACACGACGGCGACGAGGTGCACTACGGAGTCACCTAGTGCAG | 41500 fluorescence intensity (a.u.) |
| GAAGCCCTAGCCTAGGAGTGAGAGGTCCCACGTCTTCCCCCGGAGTCACCTAGTGCAG | 3780 fluorescence intensity (a.u.) |
| TTTTCTTCTGTTCGTGTGCGTGCTCGCGCCTTTCTTGCTTCGGAGTCACCTAGTGCAG | 4250 fluorescence intensity (a.u.) |
| CGAGGTTGCCCCTCCCCTCTCCTACGTGGTCGTGCCCCAACGGAGTCACCTAGTGCAG | 5410 fluorescence intensity (a.u.) |
| GAAGCTGTCATCGCTGATGCGGCGAAGAGATCATCATCACCGGAGTCACCTAGTGCAG | 4450 fluorescence intensity (a.u.) |
| CACCCGCCGCTGCTCTGCCTACTCGCCGGCCACCTCCTCACGGAGTCACCTAGTGCAG | 3720 fluorescence intensity (a.u.) |
| TTGAAACTGTGCATGCGCATCACCTTCATGCCCAAAATTTCGGAGTCACCTAGTGCAG | 3160 fluorescence intensity (a.u.) |
| TTTTGGATTCCCTTTTCATCCATGGATGCATGTGTTCCTTCGGAGTCACCTAGTGCAG | 3220 fluorescence intensity (a.u.) |
| CAACATGCACGTACTACGTGTGCTTGCATTGCATGCATGCCGGAGTCACCTAGTGCAG | 4450 fluorescence intensity (a.u.) |
| GATCAGATCGCACGCTGAGACGTATAGACGACGTGGGTCCCGGAGTCACCTAGTGCAG | 4650 fluorescence intensity (a.u.) |
| ACTGCCGGTTCAACTGCTCCACGGCTCCACTCCACGCATCCGGAGTCACCTAGTGCAG | 43300 fluorescence intensity (a.u.) |
